The values below come from PubChem BioAssay AID758 (NMMLSC, 2007).

About 110 (0.058%) of roughly 190,000 compounds were called active. Inconclusive results (about 2%) are left out.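 The calls were made as follows: active = fluorescent GTP binding to Rab7 beads changed by at least 20 points from the 100% baseline, either direction, mostly lower; inconclusive = compound itself probably fluorescent, or too few beads counted; inactive = the rest.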 The sample as a whole holds a higher share of actives than the screen did.

The test system of the test is Rab7 GTPase wild type (dog), Bodipy-FL-GTP binding. Kind of test: modulators of GTP binding to Rab7, primary screen, biochemical, wildtype, multiplex bead flow cytometry (AID 758).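 Also: median green fluorescence of bound Bodipy-FL-GTP per Rab7 bead population.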 The following applies: GST-Rab7 beads, fluorescent GTP binding, at 10 µM, actives lie on both sides. For orientation: In flow cytometry, cells or beads pass a laser one at a time.
Consider `COP(=O)(OC)C(NC(=O)c1ccc(C)cc1)C(Cl)(Cl)Cl` (stereo not given), for which the GTP binding activity (percent of control) was 99% (inactive). With `CCOc1ccc(C2SCC(=O)Nc3c2c(C)nn3C2CCOC(C)(C)C2)cc1` (stereo not given), the GTP binding activity (percent of control) was 79% (active). With `O=C(Cc1ccccc1)N1CCN(C2CCCCCC2)CC1`, the GTP binding activity (percent of control) was 98% (inactive). In the case of `CCCC(C)n1[nH]c(=O)c2c1NC(=O)CSC2c1ccc(OC)c(OC)c1` (stereo not given) it was 100% (inactive); in that of `CN(C)CCCN=Cc1c(O)n(Cc2ccco2)c(=O)[nH]c1=O`, 104% (inactive).
